Data on 58 compounds can be found in PubChem BioAssay AID720509 (The Scripps Research Institute Molecular Screening Center, 2013).

SMILES strings stand for the structures. The campaign covered roughly 370,000 compounds. About 760 (0.21%) were called active.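 Rule for the calls: active = inhibition above a per-campaign cutoff: mean of compounds within control limits plus 3 SD (cut at about 15% in these data); inactive = the rest.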 The full list was thinned out, with actives kept by preference.

The target of the assay is Fibrinogen beta chain (Homo sapiens) (UniProt P02675). Nature of the assay: small molecules displacing Tn6 from DD(E) complex – biochemical, fluorescence polarization, human fibrin, Tn6 probe, primary screen (AID 720509).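 Note: 0% = median of all compound wells on the plate and 100% = blocking peptide control.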 To be noted: Fibrin DD(E) TRITC-Tn6 fluorescence polarization displacement; at 8.3 µM; active compounds read high. For orientation: Polarisation of emitted light reports the rotation of a fluorescent probe.
Sequence of Fibrinogen beta chain (Homo sapiens) (P02675 whole entry, looked up): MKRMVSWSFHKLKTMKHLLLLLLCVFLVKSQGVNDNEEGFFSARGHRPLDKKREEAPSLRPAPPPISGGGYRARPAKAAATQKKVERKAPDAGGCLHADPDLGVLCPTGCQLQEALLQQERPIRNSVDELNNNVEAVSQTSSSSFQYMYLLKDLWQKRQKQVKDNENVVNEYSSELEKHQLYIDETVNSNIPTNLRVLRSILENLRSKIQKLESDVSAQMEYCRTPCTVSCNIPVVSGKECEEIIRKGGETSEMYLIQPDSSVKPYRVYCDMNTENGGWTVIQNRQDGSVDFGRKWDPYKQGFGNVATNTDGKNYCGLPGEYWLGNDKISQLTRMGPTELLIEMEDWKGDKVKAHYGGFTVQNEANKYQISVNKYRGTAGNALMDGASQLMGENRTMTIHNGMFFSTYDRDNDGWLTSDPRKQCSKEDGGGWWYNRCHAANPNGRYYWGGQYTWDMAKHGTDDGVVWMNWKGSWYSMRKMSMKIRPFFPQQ
By inhibition is commonly meant the change of the read-out against control, counted positive when it falls. Consider `Cc1ccc(C)c(C(C)NC(=O)C2CCCO2)c1` (stereo not drawn), for which the inhibition is 0.84% (inactive).
Regarding `COc1ccc(NC(=O)c2cc([N+](=O)[O-])ccc2NC(=O)CNC2CCCCC2C)c(OC)c1` (stereo not drawn), the inhibition is -3.72% (inactive).
Consider `OCCC1CN(Cc2ccc3nsnc3c2)CCN1C1CCCCC1` (stereo not drawn), for which the inhibition is -12.1% (inactive).
For the compound `Cc1ccccc1OCC(=O)NCC(=O)OCC(=O)c1ccc2ccccc2c1`, the inhibition was -2.48% (inactive).
In the case of `Cc1ccc(S(=O)(=O)NCC(=O)NNC(=O)c2ccc(Br)cc2)cc1C` it was 0.07% (inactive); in that of `O=c1c2ccccc2nc2n1C(CSCc1cccc(C(F)(F)F)c1)CS2` (stereo not drawn), 2.51% (inactive).
In the case of `O=C(COC(=O)c1ccc(F)cc1F)Nc1ncccn1` it was 2.94% (inactive).
Consider `CCCCNC(=O)C[C@@H]1C[C@@]2(C(=O)OCC)CCC=C2N(Cc2ccco2)C1=O`, for which the inhibition was 3.81% (inactive).
As for `CN(Cc1ccccc1)C(=O)CCC1CCN(C(=O)c2ccco2)CC1`, the inhibition is -1.06% (inactive).
`Cc1nc2nc3c(cn2n1)C(=O)CC(c1ccccc1)C3` (stereo not drawn): the inhibition is 4.63% (inactive).
Turning to `Cc1ccc(-c2nc(C)sc2CC(=O)OCC(=O)Nc2c(F)cccc2F)cc1`, the inhibition was 4.3% (inactive).
For the compound `O=C(OCCOc1ccccc1Cl)c1cc(S(=O)(=O)N2CCCCC2)ccc1N1CCOCC1`, the inhibition is -7.85% (inactive).
The result for `COc1ccc(NS(=O)(=O)c2cc3c(cc2C)N(C(C)=O)CCO3)cc1` reads -0.74% (inactive); that for `COc1ccc(NC(=O)C2=NNC(=O)CC2)cc1S(=O)(=O)N1CCCCC1`, 3.03% (inactive).
Consider `O=C(NCC(F)(F)F)c1ccc(S(=O)(=O)NCCc2ccc3c(c2)OCCO3)cc1`, for which the inhibition was 0.28% (inactive).
For `COc1ccc(C)cc1NC(=S)Nc1ccccc1SC`, the inhibition was -8.72% (inactive).
In the case of `O=C(Nc1ccc(Cl)cc1)Nc1ccc(Oc2cccnc2)nc1` it was -12.2% (inactive); in that of `CCOC(=O)C1CCCN(Cc2nc(N)nc(Nc3ccc(C)cc3)n2)C1` (stereo not drawn), -3.73% (inactive); in that of `O=C(CN1C(=O)CSC1=O)N1CCCC(Nc2ccc(F)cc2)C1` (stereo not drawn), -6.4% (inactive).
For `O=S(=O)(NCC1CN(S(=O)(=O)c2ccc3c(c2)OCCO3)C1)c1c(F)cccc1F`, the inhibition was 0.97% (inactive).
For `Cc1nnsc1C(=O)NCc1c(F)cccc1Cl`, the inhibition was 2.62% (inactive).
Consider `CSc1ccccc1OCc1cc(C(=O)N2C[C@H]3CC[C@H]2C3)no1`, for which the inhibition was 8.52% (inactive).
In the case of `N#CC(=C1SC=CS1)c1nc(-c2ccccc2)cs1`, the inhibition was 4.25% (inactive).
As to `COc1ccc2c(c1)CC[C@@H]1[C@@H]2CC[C@]2(C)C(=O)CC[C@@H]12`, the inhibition was 5.66% (inactive).
The result for `Cc1nnsc1S(=O)(=O)Cc1ccccc1Cl` reads 16.3% (active); that for `COc1cccc(NC(=O)Cn2c3ccc(F)cc3c3nc4n(c(=O)c32)CCS4)c1`, -7.55% (inactive); that for `Cc1ccc(OCCNC(=O)c2cccc(S(=O)(=O)N3CCN(Cc4ccccc4)CC3)c2)cc1`, 4.41% (inactive).
Turning to `COCCN(Cc1nc(-c2ccc(C(F)(F)F)cc2)no1)C(C)C`, the inhibition was -5.72% (inactive).
In the case of `C[C@H](CO)N1C[C@H](C)[C@@H](CN(C)Cc2ccc(-c3ccccc3)cc2)Oc2ccc(NC(=O)Cn3cnnn3)cc2C1=O` it was 4.05% (inactive); in that of `CC(C)CCNC(=O)CC1C(=O)N(Cc2ccccc2)C(C)c2nc3ccccc3n21` (stereo not drawn), 5.33% (inactive); in that of `O=S(=O)(NCc1ccccc1Cl)c1cnc[nH]1`, -4.95% (inactive).
Consider `CCc1cccc(CC)c1NC(=O)COc1ccccc1C(=O)c1cc(C#N)c(=O)n(C2CCCCC2)c1`, for which the inhibition is -4.12% (inactive).
In the case of `S=c1[nH]cc(-c2ccc(Cl)cc2)n1-c1ccccc1` it was 1.55% (inactive); in that of `Cc1cccc(NS(=O)(=O)c2cc(Cl)ccc2Cl)n1`, 1.49% (inactive).
Regarding `CCCCNC(=O)Nc1c(C)cc(SC#N)cc1C`, the inhibition is -1.9% (inactive).
Take `CSC1=NN(c2ccccc2)CN(c2ccccc2)N1C`: the inhibition is -0.87% (inactive).
The result for `CC(=O)OC(C)C[N+](C)(C)C` (stereo not drawn) reads 3.71% (inactive); that for `COCCNc1nc2nonc2nc1N(C)Cc1ccc(C)cc1`, -1.67% (inactive); that for `Cc1ccc(C(=O)NC2CCN(C(=O)Nc3ccccc3Cl)CC2)cc1`, 0.49% (inactive).
As for `O=C(CCl)NNc1cccc(Cl)n1`, the inhibition was 30.8% (active).
In the case of `COC(=O)c1cc(NC(=O)c2cc(C(C)(C)C)nn2Cc2cccc(C)c2)ccc1N1CCOCC1`, the inhibition was 4.88% (inactive).
As to `COc1ccc(N(CC(=O)NC2CCCCC2)S(=O)(=O)c2c(C)[nH]c(=O)[nH]c2=O)cc1`, the inhibition was 6% (inactive).
For `NS(=O)(=O)c1ccc(NC(=O)/C=C/c2ccccc2Cl)cc1`, the inhibition is -10.6% (inactive).
On to `Cc1ccc2c(c1)N(CC(=O)NCCCN1CCCCC1)C(=O)c1cccnc1O2`, for which the inhibition is -7.1% (inactive).
Regarding `O=C(COc1ccc(Cl)cc1)NCCSc1ccccc1`, the inhibition was -0.51% (inactive).
For `CCOc1ccc(C(=O)Nc2cccc(-c3ccc4nncn4n3)c2)cc1`, the inhibition was 12.2% (inactive).
On to `COc1ccc(C(CNC(=O)c2ccc(OCc3cscn3)cc2)N2CCCC2)cc1` (stereo not drawn), for which the inhibition was 2.19% (inactive).
Regarding `CC(CNS(=O)(=O)c1ccc(Br)cc1)CN(C)C` (stereo not drawn), the inhibition is -0.63% (inactive).
For the compound `COc1ccc2c(c1)c1ncn(Cc3ccccn3)c(=O)c1n2C`, the inhibition is -7.12% (inactive).
For the compound `CC(C)NC(=O)c1ccccc1S(=O)c1ccccc1C#N` (stereo not drawn), the inhibition is -6.4% (inactive).
For the compound `COc1ccc(S(=O)(=O)NC2(C(F)(F)F)N=C3SCCN3C2=O)cc1` (stereo not drawn), the inhibition was 3.58% (inactive).
The result for `COc1ccc(S(=O)(=O)NC(CC(=O)NCc2ccccc2OC)c2ccco2)cc1` (stereo not drawn) reads 2.08% (inactive); that for `CCN(CC)CCCC(C)n1c2nc(=O)[nH]c(=O)c-2nc2cc(Cl)ccc21` (stereo not drawn), 0.53% (inactive); that for `CC(C)Nc1ccc(-n2nc3ccccc3[n+]2[O-])cc1`, -1.03% (inactive).
As to `CN1c2ccc(C=O)c3c(C=O)ccc(c23)N(C)C1(C)C`, the inhibition is 29.5% (active).
In the case of `COc1ccc(Nc2nc(-c3ccccc3)cs2)cc1`, the inhibition was 16.7% (active).
The result for `COC(=O)c1cc(=O)n(-c2c(Cl)cc(C(F)(F)F)cc2Cl)[nH]1` reads 0.92% (inactive); that for `COc1ccc(Cc2nc3ccc(C(=O)N4CCC(N(C)C)C4)cc3o2)cc1` (stereo not drawn), 2.22% (inactive).
